# From PubChem BioAssay (NCATS)
# Several values for one entry are separate records, joined by “and”; a condition that tells them apart may be missing. Identical values can stand only once. Results filed as inconclusive are left out. A call without a number means that no potency is given here. More than one record can exist for a structure, and the calls need not agree. Activity calls are given as the source filed them. The call rests on the fitted dose curve; in most records, active means well fitted curve in the direction sought with a large enough effect; inconclusive means small, poorly fitted or top-dose-only effect, or another doubt; inactive means no such curve, though single readings can be large; an effect the other way counts as inactive or inconclusive.
# How the values were obtained:
# [1] = target: Cytochrome P450 3A7 (Homo sapiens) (UniProt P24462); test: Cytochrome P450 family 3 subfamily A member 7 (CYP3A7) small molecule antagonists: luciferase biochemical qHTS assay (AID 1963596); further: nearly all actives have a fitted effect of over 40% in size
# Chain of Cytochrome P450 3A7 (Homo sapiens) (P24462 whole entry, looked up): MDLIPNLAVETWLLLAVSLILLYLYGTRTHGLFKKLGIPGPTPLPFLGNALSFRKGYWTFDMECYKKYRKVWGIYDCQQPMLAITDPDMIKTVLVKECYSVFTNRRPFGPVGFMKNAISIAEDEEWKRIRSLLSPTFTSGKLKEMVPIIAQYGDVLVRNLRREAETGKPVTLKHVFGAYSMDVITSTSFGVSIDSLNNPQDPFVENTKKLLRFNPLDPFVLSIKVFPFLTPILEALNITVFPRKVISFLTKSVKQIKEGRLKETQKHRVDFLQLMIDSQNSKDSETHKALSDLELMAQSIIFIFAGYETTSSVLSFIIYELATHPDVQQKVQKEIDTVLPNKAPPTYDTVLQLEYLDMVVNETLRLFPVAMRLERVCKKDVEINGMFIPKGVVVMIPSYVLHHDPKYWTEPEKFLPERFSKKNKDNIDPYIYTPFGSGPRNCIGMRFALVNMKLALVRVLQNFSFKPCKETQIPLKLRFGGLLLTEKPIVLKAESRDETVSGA
# Summary of the method: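 Biochemical CYP3A7 activity measured with P450-Glo system: luciferin formed from proluciferin substrate in NADPH-driven reaction (1 h, room temperature) after 10 min compound preincubation. Signal in relative luminescence units.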
# [2] = Viability qHTS for spleen associated tyrosine kinase inhibitor (SYKi) naive MV4-11 cells (AID 1963823); further: nearly all actives have a fitted effect of over 40% in size
# Summary of the method: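 Read-out: CellTiter-Glo luminescence. Exposure: 72 hr, 37 C, 5% CO2, 95% humidity. Cells: MV4-11 without SYK inhibitor history, 500/well, qHTS format.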
# [3] = Viability qHTS for spleen associated tyrosine kinase inhibitor (SYKi) drug resistant MV4-11 cells (AID 1963824); further: nearly all actives have a fitted effect of over 35% in size
# Summary of the method: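 SYK inhibitor-resistant MV4-11 AML cells, 500 per well, added to predispensed compounds and incubated 72 hr at 37 C, 5% CO2. Viability measured by CellTiter-Glo luminescence after 10 min at room temperature.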
# [4] = Quantitative highthroughput screen to assess conditional lethalithy of NOMO1 cells grown in RPMI1640 with untreated serum (RPMI+s) (AID 1963876); further: nearly all actives have a fitted effect of over 35% in size
# Summary of the method: (§1)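 Each medium arm—HPLM with 10% dialyzed FBS, or RPMI1640 with 5 mM glucose and 10% untreated or dialyzed FBS—was screened against an 11-point, 3-fold compound titration for 48 h at 37 °C, with CellTiter-Glo luminescence as endpoint.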
# [5] = Quantitative highthroughput screen to assess conditional lethalithy of NOMO1 cells grown in Human Plasma-Like Medium with dialyzed fetal bovine serum (HPLM+ds) (AID 1963878); further: nearly all actives have a fitted effect of over 35% in size
# Summary of the method: as §1
# [6] = Quantitative highthroughput screen to assess conditional lethalithy of P12 Ichikawa cells grown in Human Plasma-Like Medium with dialyzed fetal bovine serum (HPLM+ds) (AID 1963879); conditions: Potency: viability; further: nearly all actives have a fitted effect of over 35% in size; on Viability: series mostly up to about 46 µM
# Summary of the method: as §1
# [7] = Quantitative highthroughput screen to assess conditional lethalithy of P12 Ichikawa cells grown in RPMI1640 with dialyzed fetal bovine serum (RPMI+ds) (AID 1963880); conditions: Potency: P12-Ichikawa viability; further: nearly all actives have a fitted effect of over 35% in size
# Summary of the method: as §1
# [8] = Quantitative highthroughput screen to assess conditional lethalithy of P12 Ichikawa cells grown in RPMI1640 with untreated serum (RPMI+s) (AID 1963881); conditions: Potency: viability; further: nearly all actives have a fitted effect of over 35% in size; on Viability: series mostly up to about 46 µM
# Summary of the method: as §1
# [9] = Quantitative highthroughput screen to assess conditional lethalithy of SEM cells grown in Human Plasma-Like Medium with dialyzed fetal bovine serum (HPLM+ds) (AID 1963882); further: nearly all actives have a fitted effect of over 35% in size; on Viability: series mostly up to about 46 µM
# Summary of the method: as §1
# [10] = Quantitative highthroughput screen to assess conditional lethalithy of SEM cells grown in RPMI1640 with unreated serum (RPMI+s) (AID 1963883); further: nearly all actives have a fitted effect of over 35% in size
# Summary of the method: as §1
# [11] = Quantitative highthroughput screen to assess conditional lethalithy of NOMO1 cells grown in RPMI1640 with dialyzed fetal bovine serum (RPMI+ds) (AID 1963877); further: nearly all actives have a fitted effect of over 30% in size; on Viability: series mostly up to about 46 µM
# Summary of the method: as §1
# [12] = Cellular viability qHTS for adrenocortical cancer (ACC) cell line SW-13 (AID 1963989); conditions: SW-13 ACC cells viability, CellTiter-Glo, 48 h; activity (max response): stronger effect = lower value; further: nearly all actives have a fitted effect of over 65% in size;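 on activity (max response): cells grown in serum-free medium with ITS supplement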
# Summary of the method: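 Luminescent ATP read-out (CellTiter-Glo, 20 min at room temperature) measured metabolically competent SW-13 cells after 48 h compound treatment. Final concentrations spanned up to 46 uM; bortezomib served as positive control.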
# [13] = Cellular viability qHTS for adrenocortical cancer (ACC) cell line NCI-H295R (AID 1963990); further: nearly all actives have a fitted effect of over 60% in size
# Summary of the method: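 IC50 and maximal efficacy derive from four-parameter logistic modelling of titration curves, with reads scaled between DMSO-only wells (0%) and doxorubicin hydrochloride (100% inhibition). Compounds spanned up to 46 uM over 48 h.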
# [14] = Quantitative highthroughput screen to assess conditional lethalithy of SEM cells grown in RPMI1640 with dialyzed fetal bovine serum (RPMI+ds) (AID 1963884); further: nearly all actives have a fitted effect of over 35% in size; on Viability: series mostly up to about 46 µM
# Summary of the method: as §1
# Potency means the concentration at half of the fitted maximal effect.
Compound,Potency [1],Potency [2],Potency [3],Potency [4],Potency [5],Potency [6],Potency [7],Potency [8],Potency [9],Potency [10],Potency [11],activity (max response) [12],Potency [13],Potency [14],Potency [12]
Nc1nc(F)nc2c1ncn2[C@@H]1O[C@H](CO)[C@@H](O)[C@@H]1O,inactive,10.5 µM (active) and 16.8 µM (active) and 14.6 µM (active),13.2 µM (active) and 14.6 µM (active),0.469 µM (active),0.418 µM (active),0.469 µM (active),0.372 µM (active),0.526 µM (active),0.0935 µM (active),0.105 µM (active),,,,,
CO[C@@H]1COCC[C@@H]1N[C@@H]1CC[C@@](C(=O)N2CCc3ncc(C(F)(F)F)cc3C2)(C(C)C)C1,inactive,inactive,inactive,inactive,,,,,,,inactive,-5.19% (inactive),inactive,,
Cc1cn([C@@H]2C[C@@H](O)[C@H](CO)O2)c(=O)[nH]c1=O,inactive,inactive,inactive,inactive,,23.5 µM (active),23.5 µM (active),26.4 µM (active),,,,,inactive,,
Cn1ccc2cc3c(cc21)CCN3C(=O)Nc1cccnc1,inactive,inactive,inactive,inactive,inactive,,,,,,inactive,-12.5% (inactive) and 11.5% (inactive),inactive,,
C#CCN[C@@H]1CCc2ccccc21,inactive,inactive,inactive,inactive,,inactive,inactive,inactive,inactive,,inactive,3.89% (inactive) and -12.7% (inactive),inactive,,
CCc1c(O)cc(O)c(C(=O)c2ccc(OCCN3CCOCC3)c(OC)c2)c1CC(=O)N(CCOC)CCOC,inactive,0.132 µM (active),0.235 µM (active),2.96 µM (active),2.35 µM (active),,,,,2.96 µM (active),3.32 µM (active),-6.69% (inactive),inactive,2.64 µM (active),
Nc1nc(Cl)nc2c1ncn2[C@H]1C[C@H](O)[C@@H](CO)O1,inactive,0.0934 µM (active),0.148 µM (active),0.209 µM (active),,0.209 µM (active),0.235 µM (active),0.187 µM (active),0.105 µM (active),0.105 µM (active),0.148 µM (active),,inactive,0.0662 µM (active),
NC(=O)c1cccc2cn(-c3ccc([C@@H]4CCCNC4)cc3)nc12,inactive,9.2 µM (active) and 14.8 µM (active),10.3 µM (active) and 16.6 µM (active),inactive,,,,,,,inactive,,inactive,,
CC(C[N+](C)(C)C)OC(N)=O (stereo not drawn),inactive,inactive,inactive,inactive,,inactive,inactive,inactive,inactive,inactive,inactive,2.28% (inactive) and -2.17% (inactive),inactive,inactive,
CCn1cc(C(=O)O)c(=O)c2cc(F)c(N3CCNC(C)C3)c(F)c21 (stereo not drawn),inactive,inactive,inactive,inactive,inactive,inactive,inactive,inactive,,inactive,,-4.05% (inactive) and -10.4% (inactive),inactive,inactive,
COc1nc(C)nc(Cl)c1NC1=NCCN1,inactive,inactive,inactive,inactive,,,inactive,inactive,inactive,inactive,inactive,-1.64% (inactive),inactive,,
NC(=O)OCC(COC(N)=O)c1ccccc1,inactive,inactive,inactive,inactive,inactive,inactive,inactive,inactive,,inactive,,2.38% (inactive) and -8.33% (inactive),inactive,inactive,
COc1cc(OC)c(C(=O)CCCN2CCCC2)c(OC)c1,inactive,inactive,inactive,inactive,,inactive,inactive,inactive,,inactive,inactive,9.88% (inactive) and 2.45% (inactive),inactive,inactive,
CN(C)c1nc(Cc2ccc(NC(=O)c3ccc(C(F)(F)F)cc3)cc2)nc(N(C)C)c1CC(=O)O,inactive,inactive,inactive,inactive,inactive,inactive,inactive,inactive,inactive,inactive,,,,inactive,
Cc1nnc(NS(=O)(=O)c2ccc(N)cc2)s1,inactive,inactive,inactive,9.35 µM (active),,7.43 µM (active),,8.33 µM (active),inactive,9.35 µM (active),5.26 µM (active),-2.08% (inactive) and -2.89% (inactive),inactive,inactive,
O=C(Nc1cccnn1)N1CCC(=Cc2cccc(Oc3ccc(C(F)(F)F)cn3)c2)CC1,inactive,7.42 µM (active),10.3 µM (active) and 6.61 µM (active),inactive,,inactive,inactive,inactive,inactive,inactive,inactive,,15.8 µM (active),,
COc1cc2c(Nc3ccc(Br)cc3F)ncnc2cc1OCC1CCN(C)CC1,inactive,inactive and 820 nM (active),inactive and 731 nM (active) and 2.95 µM (active),inactive,,inactive,inactive,inactive,,,,-8.28% (inactive),inactive and 25.1 µM (active),,17.8 µM (active)

Compound,Potency [1],Potency [2],Potency [3],Potency [4],Potency [5],Potency [6],Potency [7],Potency [8],Potency [9],Potency [10],Potency [11],activity (max response) [12],Potency [13],Potency [14],Potency [12]
Cc1nnc(C(=O)NC(C)(C)c2nc(C(=O)NCc3ccc(F)cc3)c(O)c(=O)n2C)o1,inactive,inactive,inactive,inactive,inactive,inactive,inactive,,inactive,inactive,,8% (inactive) and 11.5% (inactive),inactive,inactive,
Cc1cn([C@H]2C[C@H](N=[N+]=[N-])[C@@H](CO)O2)c(=O)[nH]c1=O,inactive,inactive,inactive,1.32 µM (active),,,,,inactive,inactive,1.87 µM (active),-7.12% (inactive),inactive,,
N=C(N=C(N)N)N1CCOCC1,inactive,inactive,inactive,inactive,inactive,inactive,inactive,,inactive,inactive,,-4.25% (inactive),inactive,inactive,
NC1=N[C@H]2[C@H](CS[C@H]2CCCCC(=O)O)N1,inactive,inactive,inactive,inactive,,inactive,inactive,inactive,inactive,inactive,inactive,13% (inactive),inactive,inactive,
CCC[C@@H]1C[C@@H](C(=O)N[C@@H]([C@H]2O[C@H](SC)[C@H](O)[C@@H](O)[C@H]2O)[C@@H](C)O)N(C)C1,inactive,inactive,inactive,inactive,,inactive,inactive,inactive,inactive,inactive,inactive,,inactive,inactive,
Oc1c(Cl)cc(Cl)c2cccnc12,inactive,5.25 µM (active),8.33 µM (active),inactive,inactive,,,,16.6 µM (active),18.7 µM (active),,,7.94 µM (active),18.7 µM (active),3.55 µM (active)
O=C(c1ccc(C(=O)N2CCC(N3CCCC3)CC2)c(Nc2ccccc2)c1)N1CCC(N2CCCC2)CC1,inactive,inactive,inactive,inactive,inactive,inactive,inactive,inactive,inactive,inactive,,11.8% (inactive),inactive,inactive,
Nc1nc2c(ncn2COCCO)c(=O)[nH]1,inactive,inactive,inactive,inactive,,inactive,inactive,inactive,,,,1.46% (inactive) and 4.77% (inactive),inactive,,
C=CCn1c(=O)c2cnc(Nc3ccc(N4CCN(C)CC4)cc3)nc2n1-c1cccc(C(C)(C)O)n1,10 µM (active),0.525 µM (active),259 nM (active) and 372 nM (active),1.05 µM (active),,1.05 µM (active),1.87 µM (active),2.64 µM (active),0.235 µM (active),,0.418 µM (active),,1 µM (active),0.148 µM (active),3.55 µM (active)
CC(C)Cc1ccc(C(C)C(=O)O)cc1 (stereo not drawn),inactive,inactive,inactive,inactive,,inactive,inactive,inactive,,12.9 µM (active),inactive,8.32% (inactive) and 2.38% (inactive),inactive,,
CC[N+](CC)(CC)CCOc1cccc(OCC[N+](CC)(CC)CC)c1OCC[N+](CC)(CC)CC,inactive,inactive,inactive,inactive,,inactive,inactive,inactive,inactive,inactive,inactive,,inactive,inactive,
COc1cccc2c1CCCC2CCCN1CCN(C2CCCCC2)CC1 (stereo not drawn),inactive,16.6 µM (active),10.5 µM (active),20.9 µM (active),,,18.7 µM (active),,,,,,,,22.4 µM (active)
CC(C)Cn1cnc2c(N)nc3ccccc3c21,inactive,inactive,inactive,inactive,,,inactive,inactive,inactive,inactive,inactive,,inactive,inactive,
O=c1[nH]c(-c2ccc(C(F)(F)F)cc2)nc2c1CSCC2,inactive,2.35 µM (active),inactive,inactive,,inactive,inactive,inactive,inactive,inactive,inactive,-10.8% (inactive),inactive,inactive,
O=C1CSC(=O)N1C(CCc1ccncc1)COc1ccc(-c2cccc([N+](=O)[O-])c2)cc1 (stereo not drawn),1.34 µM (active),7.42 µM (active),4.17 µM (active),inactive,,inactive,inactive,inactive,,,inactive,,,,7.08 µM (active)
COC(=O)Nc1nc2ccc(S(=O)c3ccccc3)cc2[nH]1 (stereo not drawn),inactive,16.6 µM (active) and 841 nM (active),14.8 µM (active) and 668 nM (active),inactive,,7.43 µM (active),inactive,,,,,,4.47 µM (active) and 259 nM (active),,8.91 µM (active) and 259 nM (active)
